The list is not random: actives were taken first. Their share in the collection is about 18%.
TGFb SMAD3 inh = qHTS for Inhibitors of TGF-b | HepG2 CAGA-GFP TGF-b/SMAD3 reporter, GFP fluorescence, 18 h; TGF-beta stimulated, 500 pg/mL final | Potency, µM (titrated, usually from 46.1 µM), actives largely listed as inhibitors | 410,000 compounds, 1.2% hits | AID 588855, 2011; note: nearly all actives have a fitted effect of over 65% in size
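Inhibition of TGF-beta-driven CAGA-GFP reporter expression in HEPG2 cells is measured by cellular GFP fluorescence after 18 h stimulation with 500 pg/mL recombinant TGF-beta in 1% FBS medium at 37 degrees C.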
IL-1B inflam inh = qHTS for Inhibitors of Inflammasome Signaling: IL-1-beta AlphaLISA Primary Screen; 360,000 compounds, 4.7% hits; THP-1 LPS/ATP IL-1B secretion, AlphaLISA, 16 h; hits give low values; activity change, % at 57.5 µM; in the data active = activity change below about -50%; inconclusive = mostly about -30% to -49%
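THP-1 cells pretreated 1 hr with compounds (up to 57.5 uM final), then stimulated with LPS (250 ng/mL final) plus ATP (1.25 mM final); secreted IL-1B measured by AlphaLISA after 16 hr, decreased signal indicating inhibition.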
HepG2 viability = qHTS for Inhibitors of TGF-b: Cytotox Counterscreen; Potency, µM (series often up to 46.1 µM), usual class: cytotoxic; HepG2 CAGA-GFP viability, ATP luminescence, 18 h; 410,000 compounds, 0.76% hits; AID 588856, 2011
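HepG2 CAGA-GFP cells (1000/well, DMEM with 1% FBS) received compound, then TGF-beta at 500 pg/mL final, and were incubated 18 hours at 37 degrees C. Viability was read by CellTiter-Glo luminescence. Media-only wells were set as complete cell-killing and DMSO as no toxicity.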
TDP1 inh = qHTS Assay for Inhibitors of Tyrosyl-DNA Phosphodiesterase (TDP1); Tyrosyl-DNA phosphodiesterase 1 (Homo sapiens), Q9NUW8; recombinant TDP1, AlphaScreen DNA substrate cleavage; Potency, µM (doses to about 130 µM), actives largely listed as inhibitors; 350,000 compounds, 0.28% hits; AID 485290, 2010; note: nearly all actives have a fitted effect of over 40% in size
Target sequence (Q9NUW8 whole entry, looked up): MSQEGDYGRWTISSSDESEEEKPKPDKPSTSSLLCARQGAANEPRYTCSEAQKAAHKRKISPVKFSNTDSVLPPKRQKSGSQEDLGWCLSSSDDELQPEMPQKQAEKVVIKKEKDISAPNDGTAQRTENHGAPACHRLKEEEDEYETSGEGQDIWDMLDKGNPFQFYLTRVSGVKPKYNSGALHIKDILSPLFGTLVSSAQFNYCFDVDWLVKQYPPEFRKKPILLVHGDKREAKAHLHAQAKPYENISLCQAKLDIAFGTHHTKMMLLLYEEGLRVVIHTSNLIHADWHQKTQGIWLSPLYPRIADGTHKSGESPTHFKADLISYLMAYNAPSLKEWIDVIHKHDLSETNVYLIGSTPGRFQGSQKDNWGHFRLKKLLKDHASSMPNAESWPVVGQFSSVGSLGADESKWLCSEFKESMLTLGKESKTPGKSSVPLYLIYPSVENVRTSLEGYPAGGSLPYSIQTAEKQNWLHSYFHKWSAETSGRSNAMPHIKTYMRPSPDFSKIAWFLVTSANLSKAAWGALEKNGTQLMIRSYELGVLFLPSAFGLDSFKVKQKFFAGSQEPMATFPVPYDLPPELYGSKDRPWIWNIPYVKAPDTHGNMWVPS
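AlphaScreen read-out: signal falls as enzyme removes the 3' tyrosine-FITC from a 5'-biotinylated DNA oligo (15 nM, 5 min, RT). Enzyme was E. coli-made recombinant Tdp1 at 1 nM, exposed to compound for 15 min beforehand; beads 10 ug/ml, 10 min.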
DT40 TDP1 no CPT = qHTS for Inhibitors of human tyrosyl-DNA phosphodiesterase 1 (TDP1): qHTS in cells in absence of CPT; Potency, µM (titrated, usually from 46.2 µM), usual class: inhibitors; 420,000 compounds, 15% hits; DT40 Tdp1-/- hTDP1 cells, no CPT, ATP luminescence, 48 h; note: nearly all actives have a fitted effect of over 55% in size
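Chicken DT40 Tdp1-/- cells complemented with human TDP1, screened without camptothecin (DMSO vehicle only), 400 cells/well. Compounds pin-transferred, cells incubated at 37 °C for at least 48 hr. Growth read as ATP-dependent luminescence (CellTiter-Glo, 30 min at RT).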
TDP1 cell CPT = qHTS for Inhibitors of human tyrosyl-DNA phosphodiesterase 1 (TDP1): qHTS in cells in presence of CPT; chicken DT40 Tdp1-/-;hTDP1 cells + 20 nM CPT, ATP luminescence, 48 h; Potency, µM (top dose mostly 46.2 µM), usual class: inhibitors; 420,000 compounds, 12% hits; AID 686979, 2013; note: nearly all actives have a fitted effect of over 55% in size
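Cell growth measured by CellTiter-Glo luminescence after a minimum 48 h, 37 C compound exposure with 20 nM CPT in Tdp1-knockout DT40 cells stably expressing hTDP1, seeded 400/well; qHTS titration format.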
A number is an active result; i = inactive; ? = inconclusive; nt = no result shown; ! = a repeat was not active; [ ] = dose if it differs, or a comment. Unless noted, calls come from the whole dose curve; as a rule, active = well fitted curve in the direction sought with a large enough effect; inconclusive = small, poorly fitted or top-dose-only effect, or another doubt; inactive = no such curve, though single readings can be large; an effect the other way counts as inactive or inconclusive.

SMILES	TGFb SMAD3 inh	IL-1B inflam inh	HepG2 viability	TDP1 inh	DT40 TDP1 no CPT	TDP1 cell CPT
CCOc1ccc(CNC(=O)c2ccc3c(c2)N(Cc2ccccc2)CCS3)cc1	nt	nt	i	i	13µM	?
Nc1nc(Cl)nc2ccc(Br)cc12	i	i	i	i	12µM	?
Cc1ccc(CSc2nc3ccncc3n2Cc2nc(-c3ccc(Cl)cc3)oc2C)cc1	i	nt	i	i	?	?
COc1ccc(CNC(=S)Nc2cc(C)ccc2C)cc1	i	i	i	i	18.4µM	?
CCOCCn1c2ccccc2c2nc3ccccc3nc21	i	?	i	nt	?	?
Cc1ccc(C)c(OCCn2cc(/C=C(/C#N)C(=O)NCC3CCCO3)c3ccccc32)c1 (centres undefined)	i	i	i	i	?	16µM
Cc1ccc(S(=O)(=O)N2Cc3ccccc3CC2C(=O)N(C)C)cc1 (centres undefined)	i	i	i	nt	i	i
COc1ccc(NC(=O)c2sc(=O)n(Cc3ccc(F)c(Cl)c3)c2C)cc1OC	i	i	i	nt	10µM	23µM
COc1ccccc1C(C)NC(=O)CCC(=O)N1CCN(S(=O)(=O)c2ccc(Cl)cc2)CC1 (centres undefined)	?	i	i	nt	?	?
CCCCCCCCCCCCCCCC[N+](C)(C)CC	?	i	i	i	0.52µM!	1µM
CC(=O)N(Cc1cccs1)Cc1cc2ccc(C)c(C)c2nc1Cl	?	i	i	i	21µM	18µM
NC(=O)c1ccc(Oc2ccc3c(c2)CCC3)c([N+](=O)[O-])c1	i	?	i	i	i	?
O=C(/C=C/c1ccc(F)cc1)c1ccccc1Br	?	?	i	i	16.4µM	?
Cc1ccc(CNC(=O)c2ccc(CN3CC(=O)N4CCCCC4C3=O)cc2)cc1 (centres undefined)	i	nt	i	i	i	i
S=C(NCCCc1ccccc1)Nc1ccc(Cl)cc1	?	?	i	i	?	?
COC(=O)C1=C(C)N(C)C(C)=C(C(=O)OC)C1c1ccccc1C	i	i	i	i	?	?
O=C(Nc1ccc2c(c1)OCO2)c1ccc2c(c1)S(=O)(=O)c1ccccc1C2=O	i	i	i	nt	i	i
Cn1c2ccccc2c2cc(C(=O)N3CCOc4ccc(C(C)(O)CCn5cccn5)cc4C3)ccc21 (centres undefined)	nt	nt	nt	nt	i	i
CC(C)Oc1cc(F)ccc1-c1cc(C(=O)NCCc2ccncc2)[nH]n1	i	i	i	nt	?	18.4µM
Cc1nn(C)c(C)c1NS(=O)(=O)c1cccc(Br)c1	i	i	i	i[0.505 µM]	?	i
Cc1ccc(-c2nnc(-c3cc(C)on3)o2)cc1	i	i	i	i	i	?
Cc1cccc(NS(=O)(=O)c2ccc(C(=O)NCC3(N4CCCCC4)CCCCC3)cc2)c1C	i	-53	i	nt	15µM	21µM
Cc1cccc(C#CC2=CC(=O)CC(C)(C)C2)c1	i	nt	i	nt	10µM	16µM
Cc1ccc(S(=O)(=O)CCC(=O)OC(C)c2nnc(-c3cccs3)o2)cc1 (centres undefined)	i	i	i	i	i	i
COc1cc(OC)c2c(-c3cccc(-c4ccc(C#N)cc4)c3)cc(=O)oc2c1	?	i	i	i	4.11µM	2.06µM
SMILES	TGFb SMAD3 inh	IL-1B inflam inh	HepG2 viability	TDP1 inh	DT40 TDP1 no CPT	TDP1 cell CPT
O=C(NC(=S)N1CCCCC1)c1csc([N+](=O)[O-])c1	?	nt	i	i	?	i
CCCCOc1ccc(CN=C(N)N)cc1Cl	i	-74	i	i	1.5µM	2.3µM
CC(C)(C)c1nnc(NC(=O)CCS(=O)(=O)Cc2ccccc2)s1	?	i	i	i	11.6µM	9.2µM
Cc1cccc(Cc2c(C)nc3nc(SCC(=O)NCc4ccc(F)cc4)nn3c2C)c1	i	nt	i	i	23µM	16µM
O=[N+]([O-])c1ccc(SCCc2ccccn2)cc1	i	i	i	nt	i	i
CN1CCN(CCOc2ccc(-c3ccccc3)cc2)CC1	i	-59	i	i	?	?
CN1C2C=C3C(C#N)=C(N)C(C#N)(C#N)C(c4ccc(Br)cc4)C3C1CC2 (centres undefined)	i	-101	i	i	21µM	?
O=c1cc(-c2cc(O)c(O)c([C@@H]3O[C@H](CO)[C@@H](O)[C@H](O)[C@H]3O)c2)oc2cc(O[C@@H]3O[C@H](CO)[C@@H](O)[C@H](O)[C@H]3O)cc(O)c12	nt	nt	nt	i	nt	nt
O=C(OCc1ccccc1)/C(=C/c1cccc([N+](=O)[O-])c1)NC(=O)c1ccco1	i	-50	i	i	i	?
CN(CC(=O)NCCc1ccc(S(N)(=O)=O)cc1)CC(=O)Nc1cccc(F)c1	i	i	i	i	i	i
COc1ccc([N+](=O)[O-])cc1N(CC(=O)NCCSc1ccc(C)cc1)S(C)(=O)=O	i	?	i	i	i	i
CCOC(=O)N1CCN(C(=O)c2ccc3c(c2)N(Cc2cccc(Cl)c2)C(=O)c2ccccc2S3=O)CC1 (centres undefined)	?	i	i	i	26µM	16µM
COC(=O)Cc1c(C)c2ccc(OCC(C)=O)c(C)c2oc1=O	i	i	i	i	?	i
CCC(=O)Nc1nnc(S(=O)(=O)N(C)Cc2ccccc2)s1	i	nt	i	i	i	i
CCOc1ccc(C(=O)Nc2ccc(S(=O)(=O)N(Cc3ccccc3)c3ccccc3)cc2)cc1	?	nt	i	i	5.17µM	5.8µM
CN(C(=O)c1ccccc1C(=O)OCC(=O)c1ccc(F)c(F)c1)C1CCCCC1	i	?	i	i	25.9µM	?
CC(C)(C)C(=O)O/N=C(\N)c1ccc([N+](=O)[O-])s1	?	i	i	i	6.5µM	6.5µM
COc1ccc(N2CCN(C(=O)Cc3ccc(OC)c(OC)c3)CC2)cc1	i	i	i	nt	16µM	8.2µM
COc1ccc(C(C)=O)cc1CN(c1ccccc1OC)S(=O)(=O)c1cccs1	i	i	i	i	?	?

Source: PubChem BioAssay
